# Measurements: PubChem BioAssay AID686940 (The Scripps Research Institute Molecular Screening Center, 2013)
# The whole screen tested about 370,000 compounds, of which about 2,600 (0.7%) were called active.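 Rule for the calls: active = inhibition above a per-plate cutoff, mean inhibition of test wells between control levels plus 3 SD (cut at about 38% in these data); inactive = the rest.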 The full list was thinned out, with actives kept by preference.
# Target: COUP transcription factor 2 (Homo sapiens) (UniProt P24468)
# Sequence (P24468 whole entry, looked up): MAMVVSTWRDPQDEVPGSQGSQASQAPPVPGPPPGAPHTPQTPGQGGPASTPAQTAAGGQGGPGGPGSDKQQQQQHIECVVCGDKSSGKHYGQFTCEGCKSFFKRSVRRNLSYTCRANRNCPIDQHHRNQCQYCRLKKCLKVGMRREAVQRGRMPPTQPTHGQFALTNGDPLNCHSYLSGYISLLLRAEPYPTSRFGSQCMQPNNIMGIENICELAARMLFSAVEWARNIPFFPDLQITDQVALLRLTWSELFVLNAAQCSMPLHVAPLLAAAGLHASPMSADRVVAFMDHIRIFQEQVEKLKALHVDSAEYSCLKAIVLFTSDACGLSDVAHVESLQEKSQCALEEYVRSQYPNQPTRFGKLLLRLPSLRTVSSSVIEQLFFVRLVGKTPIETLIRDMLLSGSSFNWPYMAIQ
# Assay: NR2F2 transcriptional activity inhibitors, primary screen, cell-based, luciferase reporter, HEK293T, luminescence (AID 686940);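 note: cells cotransfected with COUP-TFII expression vector driving the NGFI-A reporter; 0% = median of COUP-TF2 test wells and 100% = reporter-only cells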
# Settings: HEK293T NGFI-A luciferase reporter, at 8.6 µM, active compounds read high
row,SMILES,inhibition
1,CCC(c1ccc(NC(=O)OC(C)(C)C)cc1)c1cc(OC)cc(OC)c1 (configuration not stated),20% (inactive)
2,COc1ccc(CC(=O)Nc2nc(-c3ccc(F)c(F)c3)cs2)cc1OC,64.1% (active)
3,CC(C)CNc1cccc2c1S(=O)(=O)N(Cc1cn(Cc3ccc(Cl)cc3)nn1)Cc1ccccc1O2,5.91% (inactive)
4,COc1ccc2c(c1)c(=Cc1ccc(N(C)C)cc1)c1cc(-c3ccccc3)[n+](C)n12,76.4% (active)
5,COc1ccccc1CNCc1cccs1,9.93% (inactive)
6,COC(=O)[C@]12C[C@H](CC(=O)NCc3ccccc3)C(=O)N(CCc3ccc(OC)c(OC)c3)C1=C[C@H](C(C)(C)C)O[C@@H]2C,10.6% (inactive)
7,Cc1ccc(NC(=S)NNC(=O)CSc2nnc(SCc3ccccc3Cl)s2)cc1,9.26% (inactive)
8,O=C(NCCC1=CCCCC1)C1CCN(S(=O)(=O)c2ccc(Cl)s2)CC1,8.27% (inactive)
9,COc1ccc(N2CCN(CCNS(=O)(=O)c3ccc([N+](=O)[O-])cc3)CC2)cc1,15.2% (inactive)
10,CC(=O)Nc1ccc(C(=O)Nc2cccc(S(=O)(=O)NC3=NCCC3)c2)cc1,-6.18% (inactive)
11,CN(CCO)c1cccc2c1S(=O)(=O)N(Cc1cn(Cc3ccc(C(F)(F)F)cc3)nn1)Cc1ccccc1O2,-35.7% (inactive)
12,Cc1cc(C(=O)COC(=O)C2CC2)c(C)n1-c1ccc(F)cc1,56.4% (active)
13,CCCC[C@H](C(=O)N(CC)c1ccccc1)[C@@H](O)c1ccc2ccccc2c1,-0.42% (inactive)
14,O=C(COc1ncnc2ccccc12)NC(=O)NCc1ccccc1,11.2% (inactive)
15,CSc1ccc(C=Nn2c(-c3ccc(F)cc3)n[nH]c2=S)cc1,-7.74% (inactive)
16,COc1cc(C(=O)NCC(=O)N2CC=C(c3ccccc3)CC2)cc(OC)c1OC,9.83% (inactive)
17,COc1ccc(CN2CCOC2=O)cc1OC,12.6% (inactive)
18,COc1cccc(-c2cc3nc(NCc4ccccc4OC)n(C)c(=O)c3s2)c1,-9.04% (inactive)
19,N#CCC[C@H]1CC[C@]2(CCCN(Cc3ccc(Cl)cc3)C2)O1,1.96% (inactive)
20,CCCCCN1CCCCC(NC(=O)C(C)CCC)C1=O (configuration not stated),4.97% (inactive)
21,NC(=O)c1sc2nc3c(c(-c4ccccc4)c2c1N)CCC3,57.2% (active)

row,SMILES,inhibition
1,CN(C(=O)CN1CCN(c2cc(-c3ccc(OCc4ccccc4)cc3)ncn2)CC1)c1ccccc1,60.6% (active)
2,COCC1CCCCN1C(=O)c1cc(COc2ccc(C)c(C)c2)on1 (configuration not stated),-30% (inactive)
3,OCCN1CCN(c2ncnc3c2ncn3[C@H]2CN(Cc3ccco3)C[C@@H](CO)O2)CC1,-8.87% (inactive)
4,CCOC(=O)c1csc(NC(=O)C2CCCN(S(=O)(=O)c3ccc(Cl)s3)C2)n1 (configuration not stated),22.3% (inactive)
5,O=C(Nc1ccc(CN2CCOCC2)cc1)c1cc(Cl)ccc1Cl,5.94% (inactive)
6,CCOC(=O)[C@]12CCCC3=C1N(CCC3)C(=O)[C@@H](CC(=O)NCC13CC4CC(CC(C4)C1)C3)C2,21.7% (inactive)
7,COc1ccc(C(=O)OCCN(C)C2CN(Cc3cn(Cc4cccc(C)c4)nn3)S(=O)(=O)C2)cc1OC (configuration not stated),-14.5% (inactive)
8,O=C(CN1CCC(NC(=O)NCc2ccccc2)CC1)Nc1ccc2c(c1)OCCO2,-8.81% (inactive)
9,O=C(Nc1nnc([C@H]2C[C@H](O)[C@@H](CO)O2)s1)c1cccc(Cl)c1,7.36% (inactive)
10,CCOC(=O)[C@@]12CN(C(=O)OC(C)(C)C)CC=C1N(Cc1ccc(OC)cc1)C(=O)[C@H]2CC(=O)NCc1ccc(OC)c(OC)c1,-0.1% (inactive)
11,Cc1ccc2nc(-c3ccccc3)c(CC3CCCCC3)n2c1,-52.4% (inactive)
12,Cc1ccc(NC(=O)Cc2cccc(F)c2)c(S(=O)(=O)N2CCOCC2)c1,-8.19% (inactive)
13,COc1cccc(CNc2nc3cc(-c4csc5ccccc45)sc3c(=O)n2C)c1,5.09% (inactive)
14,O=C(Nc1ccc(CSc2ccccc2)cc1)c1ccc(CN2CCOCC2)cc1,68.5% (active)
15,O=C(NCc1ccc(Cl)cc1)C1CCCN(c2nc3ccccc3o2)C1 (configuration not stated),18.9% (inactive)
16,O=C(NCCCc1ccccc1)[C@H](Cc1ccccc1)NC1(C(=O)NCCc2c[nH]c3ccccc23)CCC1,7.14% (inactive)
17,Cc1cc(C)n2ncc(C(=O)Nc3ccc4c(c3)OCCO4)c2n1,-31.2% (inactive)
18,O=C(Nc1nc(-c2ccc3c(c2)OCO3)cs1)c1ccncc1,52.5% (active)
19,COc1ccc(-c2csc3ncnc(N4CCN(S(=O)(=O)c5cccc(F)c5)CC4)c23)cc1,-7.61% (inactive)
20,CCCCn1c(SCc2ncc(-c3ccccc3)o2)nc2cc(S(N)(=O)=O)ccc21,47% (active)
21,CN(c1ccc2nc3ccccc3c(=O)n2n1)C1CCCCC1,88.6% (active)

row,SMILES,inhibition
1,C=C1C(C(C)C)N(C)C2=NC(c3ccccc3)CC(=O)N12 (configuration not stated),-5.15% (inactive)
2,C=CCN1[C@@H](Cc2ccccc2)COc2cccc(N3CCSCC3)c2S1(=O)=O,5.82% (inactive)
3,O=C(NC1CCCC1)C1CSCCS(=O)(=O)N1Cc1ccccc1 (configuration not stated),0.16% (inactive)
4,CCn1c2ccccc2c2cc(NC(=O)CSc3nnc(-c4ccccc4)n3-c3ccc(C)cc3)ccc21,22.1% (inactive)
5,COc1ccc(C2(CNC(=O)Cc3ccc(OC)c(OC)c3)CCCC2)cc1,-3.38% (inactive)
6,COc1ccc(CN2C(=O)N3Cc4cc(OC)ccc4C3CS2(=O)=O)cc1 (configuration not stated),-0.26% (inactive)
7,CCCOc1ccc(Cc2c(O)nc(SC)[nH]c2=O)cc1C,17.2% (inactive)
8,COC(=O)[C@H](C(C)C)N(CCc1cn(Cc2ccccc2)nn1)S(=O)(=O)c1ccc(F)cc1Br,-0.51% (inactive)
9,C[C@H](C(=O)N(C)c1ccccc1)[C@@H](O)c1ccc2ccccc2c1,10.2% (inactive)
10,CCCNC(=O)c1ccccc1NC(=O)CSCc1ccc(OC)cc1,10.2% (inactive)
11,C=CCN1C(=O)[C@@H](CC(=O)NCCCCc2ccccc2)[C@]2(C(=O)OCC)CCCCC/C=C/12,-17.9% (inactive)
12,CCOC(=O)[C@]12CCCCC/C=C\1N(Cc1ccc(OC)cc1)C(=O)[C@H]2CC(=O)N1CCOCC1,13.5% (inactive)
13,COC(=O)[C@]12C[C@H](CC(=O)NCc3ccccc3)C(=O)N(CCC3=CCCCC3)C1=C[C@H](C(C)C)O[C@@H]2C1CC1,2.64% (inactive)
14,COc1ccccc1NC(=O)CSc1nnc(CNC(=O)c2ccccc2F)o1,1.36% (inactive)
15,CC(=O)N1CCCc2cc(S(=O)(=O)N3CCCC(C(=O)N4CCN(c5cccc(Cl)c5)CC4)C3)ccc21 (configuration not stated),76.9% (active)
16,Cc1ccc(NC(=O)C2CC(=O)N(c3ccc4c(c3)OCCO4)C2)cc1S(=O)(=O)N1CCCCCC1 (configuration not stated),42.3% (active)
17,CC(C)N1CCCCC(NC(=O)c2ccc3ccccc3c2)C1=O (configuration not stated),-8.52% (inactive)
18,CCC(=O)Nc1ccc(C(=O)CSc2nnc(CNc3ccc(Cl)cc3)o2)cc1OC,42.1% (active)
19,CC(=O)N1CCCN(C2=Nc3ccccc3Sc3ccccc32)CC1,-4.52% (inactive)
20,O=C1C(=O)N(Cc2ccc(-c3ccsc3)cc2)c2ccc(OC(F)(F)F)cc21,-43.7% (inactive)
21,CCCNC(=O)Nc1ccc2c(c1)C(=O)N(C)[C@H]1CC[C@H](CC(=O)NCC3CCCCC3)O[C@@H]1CO2,9.56% (inactive)

row,SMILES,inhibition
1,COC(=O)C1CN(CC(C)C)CCS(=O)(=O)N1Cc1ccc(F)cc1 (configuration not stated),6.54% (inactive)
2,Cn1c(CN2CCOCC2)nc2cc(NC(=O)c3ccc(Cl)cc3)ccc21,49.9% (active)
3,CCCCN1C(=O)C(=O)N(CC(=O)Nc2cccc(C(C)=O)c2)C1=O,0.73% (inactive)
4,COc1cccc(CNc2nc(NCc3ccccc3OC)nc3ccsc23)c1,39.1% (active)
5,O=C(NCc1ccco1)C1CCCN(S(=O)(=O)c2ccc(Cl)s2)C1 (configuration not stated),-2.82% (inactive)
6,NS(=O)(=O)c1ccc(CCNC(=O)CNC(=O)Cc2ccccc2)cc1,10.1% (inactive)
7,c1coc(CNc2ncnc3ccccc23)c1,53.6% (active)
8,c1csc(-c2nnc(SCc3nc4ccccc4[nH]3)o2)c1,-10.7% (inactive)
9,O=C(c1c(F)cccc1F)N1CCN(S(=O)(=O)c2ccc3c(c2)OCCO3)CC1,38.1% (active)
10,CCOC(=O)[C@]12CCCC3=C1N(CCC3)C(=O)[C@@H](CC(=O)NCc1cccs1)C2,-7.47% (inactive)
11,C=CCOc1ccc(C(=O)Nc2ccccc2C(=O)N2CCCC2)cc1,-20.6% (inactive)
12,CCOC(=O)c1ccc(NC(=O)Cn2cnc3cc(C)c(C)cc32)cc1,59.5% (active)
13,COc1cccc(N2CCN(CC(=O)N(C)Cc3ccc(F)cc3)CC2)c1,1.56% (inactive)
14,CCOC(=O)c1csc(NC(=O)Nc2cccc(OC)c2)n1,-7.28% (inactive)
15,C=CCN(C(=O)[C@@H](CCCC)[C@@H](O)c1ccc(Cl)cc1)c1ccccc1,-5.06% (inactive)
16,COc1cc(SC)ccc1C(=O)Nc1nc(C)cs1,67.9% (active)
17,COC(=O)[C@]1(C#N)CC(=O)N(CC2CCCCC2)[C@@H]1c1ccccc1,-5.14% (inactive)
18,CC(C)Nc1nc(NCCOc2ccccc2Cl)c2sccc2n1,19.2% (inactive)
19,CCOC(=O)[C@@]12CCC3=C1N(CCC3)C(=O)[C@H](CC(=O)N1CCN(C(=O)c3ccco3)CC1)C2,0.9% (inactive)
